“And” between values parts separate entries of the source, which are not always exact repeats. Equal entries are not always repeated. Results filed as inconclusive are left out. Where a call stands in place of a potency, no number is given. The source made the active and inactive calls. Unless noted, calls come from the whole dose curve; as a rule, active = well fitted curve in the direction sought with a large enough effect; inconclusive = small, poorly fitted or top-dose-only effect, or another doubt; inactive = no such curve, though single readings can be large; an effect the other way counts as inactive or inconclusive.
Experiments:
[1] = Cell Viability - Jurkat (AID 426;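 active = dose-dependent loss of cell ATP signal giving a full or clear fitted curve, ranked by lower potency value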;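 note: potency is the fitted concentration of half-maximal effect; cells exposed to compound for 40 hours at 37 °C before ATP read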); conditions: qHTS
In short: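 Cytotoxicity was scored as loss of cellular ATP, measured by luciferase-based luminescence, in Jurkat clone E6-1 cells after 40 h compound treatment; tamoxifen and doxorubicin served as positive controls.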

[2] = Cell Viability - Hek293 (AID 427;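 active = compounds whose dose-response curve shows a full or clear partial loss of cell viability, called from curve shape rather than a numeric limit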;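 note: potency is the fitted concentration of half-maximal effect; cells exposed to compound for 40 hours at 37 °C before reading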); conditions: qHTS
In short: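 Luminescent ATP content (CellTiter-Glo, 20 min at room temperature) was measured after a 40 hr, 37 °C compound exposure of HEK293 cells. AC50 values came from Hill-equation fits of qHTS concentration-response data normalized to DMSO and 100 uM tamoxifen.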

[3] = Cell Viability - N2a (AID 540); conditions: N2a mouse neuroblastoma cell viability; at 92.2 µM (top of the series);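 note: cells exposed to compound for 40 h at 37 °C; nearly all actives have a fitted effect of over 45% in size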
In short: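 In this qHTS cytotoxicity screen, ATP-dependent luciferase luminescence reports viable N2a cells after a 40 hr compound exposure in complete culture medium. Potencies are AC50 values from standard Hill equation fits.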

[4] = Cellular Toxicity (caspase-3) NIH 3T3 (AID 666); conditions: NIH 3T3 caspase-3 activation, apoptosis/toxicity, 0% DMSO, 100% is 100 µM tamoxifen; series mostly up to 92.2 µM;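 note: caspase signal read after 16 h compound exposure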
In short: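 Activity: caspase-3/7 induction, NIH 3T3 cells, 16 hr treatment at 37°C, luminescent Caspase-Glo detection; AC50 via Hill equation.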

[5] = biological target: Cytochrome P450 3A4 (Homo sapiens) (UniProt P08684); assay: qHTS Assay for Inhibitors and Substrates of Cytochrome P450 3A4 (AID 884); conditions: recombinant CYP3A4, Luciferin-PPXE luminescence; series mostly up to 57.1 µM; note: nearly all actives have a fitted effect of over 50% in size; note: potency is the fitted concentration of half-maximal effect
In short: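 Luminescent readout of luciferin produced by CYP3A4 (20 nM) dealkylation of Luciferin-PPXE, 25 uM (its KM). NADPH-driven reaction ran 60 min at RT after 10 min compound preincubation; data scaled to 57 uM ketoconazole as 100% inhibition.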

[6] = Cell Viability - LYMP2-001 (AID 921); conditions: LYMP2-001 lymphoblastoid cell viability; series mostly up to 92.2 µM;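 note: cells exposed to compound for 24 h at 37 °C; nearly all actives have a fitted effect of over 70% in size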
In short: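 CellTiter-Glo luminescence (intracellular ATP) after 24 hr compound exposure at 37 C, 2500 lymphoblastoid cells/well in complete medium. AC50 fitted with standard Hill equation; tetraoctylammonium bromide positive control.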

[7] = Cell Viability - LYMP2-011 (AID 969); conditions: LYMP2-011 lymphoblastoid cells viability; series mostly up to 92.2 µM; note: nearly all actives have a fitted effect of over 60% in size
In short: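 Cells seeded at 2500 per well rest 5 hr before compound addition, then incubate 24 hr at 37 C. CellTiter-Glo reagent is added for 30 min at room temperature before luminescence detection.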

[8] = Cell Viability - LYMP2-013 (AID 970); conditions: LYMP2-013 lymphoblastoid cells viability; series mostly up to 92.2 µM;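 note: cells exposed to compound for 24 h at 37 °C; nearly all actives have a fitted effect of over 55% in size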
In short: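 In complete culture medium, human lymphoblastoid cells were dosed for 24 hr at 37 C, with tetraoctylammonium bromide (6.4pM to 92 uM) as positive control. Viability reflects luciferase-based ATP signal; AC50 derived from concentration-response curves.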

[9] = Cell Viability - LYMP2-017 (AID 972); conditions: LYMP2-017 lymphoblastoid cell viability; series mostly up to 92.2 µM; note: nearly all actives have a fitted effect of over 55% in size
In short: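 In this qHTS format, lymphoblastoid cells in complete medium receive test compound for a day at 37 C before ATP content is quantified by luciferase luminescence. Reported AC50 figures come from standard Hill-equation curve fitting.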

[10] = Cell Viability - LYMP2-007 (AID 979); conditions: LYMP2-007 lymphoblastoid cell viability; series mostly up to 92.2 µM;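 note: cells exposed to compound for 24 h before reading; nearly all actives have a fitted effect of over 60% in size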
In short: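 Measured via luciferase-based ATP quantitation: lymphoblastoid cells, 24 hr compound exposure at 37 C, AC50 from Hill fits.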

[11] = Cell Viability - LYMP2-008 (AID 980); conditions: LYMP2-008 lymphoblastoid cell viability, qHTS; series mostly up to 92.2 µM;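 note: cells exposed to compound for 24 h at 37 °C; nearly all actives have a fitted effect of over 60% in size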
In short: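 Measured: ATP-dependent luminescence, proportional to viable cell number, in human lymphoblastoid cells treated 24 hr with compound in complete culture medium. Values are AC50s from Hill-equation modelling of qHTS titrations.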

[12] = Cell Viability - LYMP2-010 (AID 981); conditions: LYMP2-010 lymphoblastoid cell viability, qHTS; series mostly up to 92.2 µM; note: nearly all actives have a fitted effect of over 55% in size
In short: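 This 24 hr viability screen uses LYMP2-010 lymphoblastoid cells, quantifies ATP via luciferase luminescence, and derives AC50 from Hill fits of qHTS concentration-response data.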

[13] = Cell Viability - LYMP2-014 (AID 983); conditions: LYMP2-014 lymphoblastoid cells, viability qHTS; series mostly up to 92.2 µM;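 note: cells exposed to compound for 24 h at 37 °C; nearly all actives have a fitted effect of over 50% in size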
In short: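 Quantitative HTS in lymphoblastoid cells: 24 hr compound exposure, then CellTiter-Glo ATP luminescence. Positive control was tetraoctylammonium bromide, 6.4pM to 92 uM.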

[14] = Cell Viability - LYMP1-002 - Assay at 24 hr (AID 993); conditions: LYMP1-002 lymphoblastoid cells viability; series mostly up to 92.2 µM
In short: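 Viability was judged from intracellular ATP using a luciferase read-out, following a 24-hour compound incubation at 37 C of lymphoblastoid cells seeded at 2500 per well. Concentration-response data were fitted to the Hill equation for AC50.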

[15] = biological target: Peroxisome proliferator-activated receptor delta (Homo sapiens) (UniProt Q03181); assay: qHTS assay for small molecule agonists of peroxisome proliferator-activated receptor delta signaling (AID 588534; calls by dose curve); conditions: HEK293T PPARdelta-UAS-bla, beta-lactamase ratio, 18 h; series mostly up to 76.7 µM
In short: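 EC50 and efficacy values derive from Hill fits of a concentration series in a beta-lactamase reporter cell assay. Exposure is 18 hrs at 37 C, with CCF4 fluorescence as the readout.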

[16] = qHTS assay for small molecule agonists of retinoid X receptor alpha signaling (AID 588544; calls by dose curve); conditions: HEK293T RXRa-UAS-bla, beta-lactamase reporter, 18 h; 530 nm emission
[17] = biological target: Retinoic acid receptor RXR-alpha (Homo sapiens) (UniProt P19793); assay: as above; conditions: HEK293T RXRa-UAS-bla, beta-lactamase reporter, 18 h; series mostly up to 76.7 µM
[18] = biological target: Peroxisome proliferator-activated receptor alpha (Homo sapiens) (UniProt Q07869); assay: qHTS assay for small molecule agonists of the peroxisome proliferator-activated receptor alpha (PPARalpha) signaling pathway (AID 651778); conditions: PathHunter PPARalpha complementation, chemiluminescence, 6 h; stronger effect = higher value
In short: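 Cells plated at 2,000/well and held overnight at 37 C, 5% CO2, then compound added by pin tool for 6 hr; after PathHunter detection reagent and 60 min at room temperature, chemiluminescence from enzyme complementation was read.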

[19] = biological target: Nuclear receptor ROR-gamma (Homo sapiens) (UniProt P51449); assay: qHTS assay for small molecule antagonists of the retinoid-related orphan receptor gamma (ROR-gamma) signaling pathway (AID 651802); conditions: ROR-gamma antagonist cell reporter assay; series mostly up to 92.2 µM;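 note: CHO cells with doxycycline-induced ROR-gamma expression; luciferase reporter luminescence driven by ROR response element; nearly all actives have a fitted effect of over 60% in size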
In short: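 Doxycycline-induced reporter activity in engineered CHO cells (TET-inducible ROR, RORE-LUC) was measured by luminescence after 16hr compound exposure at 37C.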

[20] = qHTS assay for small molecule antagonists of the retinoid-related orphan receptor gamma (ROR-gamma) signaling pathway - cell viability counter screen (AID 720652; active = well fitted curve in the direction sought with a large enough effect in the repeat runs; an effect the other way counts as inactive or inconclusive;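 note: CHO reporter cells with doxycycline-induced ROR-gamma expression; compound exposure lasted 16 hr before ATP read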); conditions: RORgamma reporter cell line viability counter screen; series mostly up to 92.2 µM
In short: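 ATP-based viability readout in the ROR-gamma reporter CHO cells after 16 hr compound exposure under doxycycline induction.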

Chain of Retinoic acid receptor RXR-alpha (Homo sapiens) (P19793 whole entry, looked up): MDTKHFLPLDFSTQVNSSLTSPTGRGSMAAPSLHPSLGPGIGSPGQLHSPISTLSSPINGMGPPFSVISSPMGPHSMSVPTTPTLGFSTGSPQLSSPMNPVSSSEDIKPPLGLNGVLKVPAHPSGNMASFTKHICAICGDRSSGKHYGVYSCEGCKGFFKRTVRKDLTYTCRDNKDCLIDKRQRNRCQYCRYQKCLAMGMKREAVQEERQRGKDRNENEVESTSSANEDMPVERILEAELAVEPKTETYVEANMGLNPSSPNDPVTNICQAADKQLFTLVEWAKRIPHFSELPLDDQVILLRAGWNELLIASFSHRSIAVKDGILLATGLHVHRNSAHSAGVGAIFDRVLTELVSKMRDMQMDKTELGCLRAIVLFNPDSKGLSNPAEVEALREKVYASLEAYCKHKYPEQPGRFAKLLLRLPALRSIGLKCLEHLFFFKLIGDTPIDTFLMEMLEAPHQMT
Chain of Peroxisome proliferator-activated receptor delta (Homo sapiens) (Q03181 whole entry, looked up): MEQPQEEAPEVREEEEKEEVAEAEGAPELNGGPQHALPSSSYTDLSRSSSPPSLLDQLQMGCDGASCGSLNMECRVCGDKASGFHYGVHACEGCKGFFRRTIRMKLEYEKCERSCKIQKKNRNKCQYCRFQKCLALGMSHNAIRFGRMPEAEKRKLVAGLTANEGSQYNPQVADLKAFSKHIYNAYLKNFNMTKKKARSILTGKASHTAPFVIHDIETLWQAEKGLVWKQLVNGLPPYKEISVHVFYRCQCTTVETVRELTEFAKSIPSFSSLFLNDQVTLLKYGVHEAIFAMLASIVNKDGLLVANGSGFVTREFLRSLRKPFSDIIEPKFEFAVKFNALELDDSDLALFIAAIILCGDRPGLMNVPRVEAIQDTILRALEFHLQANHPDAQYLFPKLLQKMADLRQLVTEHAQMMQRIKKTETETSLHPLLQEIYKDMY
Chain of Cytochrome P450 3A4 (Homo sapiens) (P08684 whole entry, looked up): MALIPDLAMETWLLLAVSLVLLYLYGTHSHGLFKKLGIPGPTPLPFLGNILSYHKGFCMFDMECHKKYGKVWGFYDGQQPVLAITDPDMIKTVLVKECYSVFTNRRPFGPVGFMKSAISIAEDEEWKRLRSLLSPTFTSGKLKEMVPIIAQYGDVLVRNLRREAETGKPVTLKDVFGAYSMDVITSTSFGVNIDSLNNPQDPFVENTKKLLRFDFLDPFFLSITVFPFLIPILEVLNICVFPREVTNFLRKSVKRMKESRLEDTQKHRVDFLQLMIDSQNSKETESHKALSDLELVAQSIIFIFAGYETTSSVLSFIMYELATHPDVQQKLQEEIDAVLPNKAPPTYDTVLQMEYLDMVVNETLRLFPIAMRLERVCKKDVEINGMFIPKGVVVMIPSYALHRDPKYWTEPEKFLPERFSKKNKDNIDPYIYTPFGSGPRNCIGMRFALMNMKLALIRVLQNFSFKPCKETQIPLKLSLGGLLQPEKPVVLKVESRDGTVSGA
Chain of Nuclear receptor ROR-gamma (Homo sapiens) (P51449 whole entry, looked up): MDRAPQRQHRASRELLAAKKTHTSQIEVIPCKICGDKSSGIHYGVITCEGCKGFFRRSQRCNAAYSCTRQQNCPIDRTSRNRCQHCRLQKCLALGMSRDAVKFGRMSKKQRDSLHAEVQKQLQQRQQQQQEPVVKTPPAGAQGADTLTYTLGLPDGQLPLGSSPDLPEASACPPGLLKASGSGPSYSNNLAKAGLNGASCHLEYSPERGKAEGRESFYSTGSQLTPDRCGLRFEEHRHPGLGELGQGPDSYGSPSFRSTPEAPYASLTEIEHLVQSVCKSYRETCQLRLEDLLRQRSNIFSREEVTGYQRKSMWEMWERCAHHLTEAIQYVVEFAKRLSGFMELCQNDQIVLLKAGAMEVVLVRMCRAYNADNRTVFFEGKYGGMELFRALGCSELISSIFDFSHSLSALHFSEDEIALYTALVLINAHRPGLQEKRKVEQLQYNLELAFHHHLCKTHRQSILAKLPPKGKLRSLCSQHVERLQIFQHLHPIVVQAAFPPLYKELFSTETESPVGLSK
Chain of Peroxisome proliferator-activated receptor alpha (Homo sapiens) (Q07869 whole entry, looked up): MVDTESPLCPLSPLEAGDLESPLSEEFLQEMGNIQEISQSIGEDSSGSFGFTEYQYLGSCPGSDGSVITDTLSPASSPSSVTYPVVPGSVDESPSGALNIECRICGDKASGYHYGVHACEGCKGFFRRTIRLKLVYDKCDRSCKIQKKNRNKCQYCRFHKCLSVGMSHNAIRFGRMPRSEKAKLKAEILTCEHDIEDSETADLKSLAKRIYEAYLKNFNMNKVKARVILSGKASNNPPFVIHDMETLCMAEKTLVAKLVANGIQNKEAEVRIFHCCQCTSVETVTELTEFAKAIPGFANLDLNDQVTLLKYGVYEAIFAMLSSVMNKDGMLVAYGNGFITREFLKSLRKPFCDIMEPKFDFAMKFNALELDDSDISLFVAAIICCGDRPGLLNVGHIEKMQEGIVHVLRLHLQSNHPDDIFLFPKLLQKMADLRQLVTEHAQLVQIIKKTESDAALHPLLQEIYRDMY

SMILES | Potency [1] | Potency [2] | activity change, negative = cytotoxicity [3] | outcome [4] | Potency [5] | Potency [6] | Potency [7] | Potency [8] | Potency [9] | Potency [10] | Potency [11] | Potency [12] | Potency [13] | Potency [14] | outcome [15] | max response [16] | Potency [17] | max response [18] | Potency [19] | Potency [20]
C[N+](C)(C)Cc1ccccc1 | > 92 µM (inactive) | > 92 µM (inactive) | -22% (inactive) | inactive | inactive | inactive | inactive | inactive | inactive | inactive | inactive | inactive | inactive | inactive | inactive | 3.34% and -11.4% | inactive | -5.46% (inactive) and 0.269% (inactive) | inactive | inactive
c1ccc(OP(Oc2ccccc2)Oc2ccccc2)cc1 | > 92 µM (inactive) | > 92 µM (inactive) | 6.82% (inactive) | inactive | inactive | inactive | inactive | inactive | inactive | inactive | inactive | inactive | inactive | inactive |  | 3.52% and -16.1% | inactive | -2.33% (inactive) and -1.84% (inactive) | inactive | inactive
Cc1cccc(C#N)c1 | > 92 µM (inactive) | > 92 µM (inactive) | -2.18% (inactive) | inactive | inactive | inactive | inactive | inactive | inactive | inactive | inactive | inactive | inactive | inactive | inactive | -7.67% | inactive | -0.3% (inactive) | inactive | inactive
O=NN(CCO)CCO | > 92 µM (inactive) | > 92 µM (inactive) | -10.5% (inactive) | inactive | inactive | inactive | inactive | inactive | inactive | inactive | inactive | inactive | inactive | inactive |  | -8.04% | inactive | -4.3% (inactive) | inactive | inactive
C=C(C)[C@H]1CC=C(C)C(=O)C1 |  |  |  |  |  |  |  |  |  |  |  |  |  |  | inactive |  |  |  |  | 
CCOP(=S)(OCC)Oc1ccc([N+](=O)[O-])cc1 | > 92 µM (inactive) | > 92 µM (inactive) |  | inactive | 10 µM (active) and 5.01 µM (active) | inactive | inactive | inactive | inactive | inactive | inactive | inactive | inactive | inactive | inactive | -6.89% and 6.11% | inactive | -0.408% (inactive) and 4.67% (inactive) and -3.29% (inactive) | inactive | inactive
Nc1c(Cl)c(Cl)nc(C(=O)O)c1Cl | > 92 µM (inactive) | > 92 µM (inactive) | -4.43% (inactive) | inactive | inactive | inactive | inactive | inactive | inactive | inactive | inactive | inactive | inactive | inactive | inactive | 27.1% | inactive | 0.0872% (inactive) and -2.27% (inactive) and -1.09% (inactive) | inactive | inactive
Cc1ccc([N+](=O)[O-])cc1C | > 92 µM (inactive) | > 92 µM (inactive) | -25% (inactive) | inactive | inactive | inactive | inactive | inactive | inactive | inactive | inactive | inactive | inactive | inactive | inactive | -11.5% | inactive | -4.21% (inactive) and -1.01% (inactive) | inactive | inactive
COc1cc2occc2c2oc(=O)ccc12 |  |  |  |  | 12.6 µM (active) |  |  |  |  |  |  |  |  |  |  |  |  |  |  | 

— PubChem BioAssay (NCATS)
